The nature of assay [1]: qHTS RealTime-Glo MT Cell Viability Assay in HepG2 cells - 40 hour (AID 1224870). Further: nearly all actives have a fitted effect of over 50% in size. Further: potency means the concentration at half of the fitted maximal effect. In short, it runs like this:
(§1)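 Real-time viability: cells seeded at 600 per well together with NanoLuc and cell-permeant prosubstrate, compounds added after 5 h incubation. Luminescence tracked at 0, 8, 16, 24, 32 and 40 h of exposure.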
On the technique in general: Quantitative high-throughput screening tests each substance at several concentrations.

The nature of assay [2]: A CellTox Green Cytotoxicity Assay to monitor cytotoxicity in HEK293 cells - 40 hour (AID 1224871). Further: nearly all actives have a fitted effect of over 45% in size. Further: potency means the concentration at half of the fitted maximal effect. In short, it runs like this:
(§2)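 Fluorescence intensity, read at 0, 8, 16, 24, 32 and 40 h of compound treatment, reflected dye binding to DNA of dead HEK293 cells; compounds (23 nL, DMSO) were added 5 h after plating cells with reagent.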

Assay [3] can be described thus: qHTS RealTime-Glo MT Cell Viability Assay in HEK293 cells - 16 hour (AID 1224872). Further: nearly all actives have a fitted effect of over 50% in size. Further: potency means the concentration at half of the fitted maximal effect. In outline: (§3)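 Homogeneous bioluminescent viability format in HEK293 cells (600 cells/well). Following 5 h at 37 C/5% CO2, 23 nL compound was pintooled; the signal was measured repeatedly during 40 h incubation.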
A short description of assay [4]: qHTS RealTime-Glo MT Cell Viability Assay in HepG2 cells - 8 hour (AID 1224873). Further: nearly all actives have a fitted effect of over 55% in size. In outline:
as §1

A short description of assay [5]: qHTS RealTime-Glo MT Cell Viability Assay in HEK293 cells - 40 hour (AID 1224874). Further: nearly all actives have a fitted effect of over 50% in size. Further: potency means the concentration at half of the fitted maximal effect. The following applies: RealTime-Glo luminescence; max response: hits give low values. In short, it runs like this: (§4)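 Viable HEK293 cells reduce a cell-permeant prosubstrate; the product diffuses out and is consumed by NanoLuc in the medium to give light. Compounds went in after a 5 h incubation and plates were read over the treatment course.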

Assay [6] is described as follows: A CellTox Green Cytotoxicity Assay to monitor cytotoxicity in HepG2 cells - 16 hour (AID 1224876). Further: nearly all actives have a fitted effect of over 45% in size. Further: potency means the concentration at half of the fitted maximal effect. In short, it runs like this: (§5)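 Using 1536-well format, dye-containing HepG2 suspension was seeded, allowed 5 h at 37 C/5% CO2, dosed by pintool with compounds, positive and negative controls, and imaged for fluorescence across 40 h.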
Assay [7] in a line: qHTS RealTime-Glo MT Cell Viability Assay in HepG2 cells - 32 hour (AID 1224877). Further: nearly all actives have a fitted effect of over 55% in size. In short, it runs like this: (§6)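 Cell number in HepG2 cultures estimated from NanoLuc luminescence generated by metabolic reduction of a prosubstrate by living cells. The homogeneous, nonlytic format allowed repeated reads at 0, 8, 16, 24, 32 and 40 h of compound exposure.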
Assay [8] can be described thus: A CellTox Green Cytotoxicity Assay to monitor cytotoxicity in HepG2 cells - 24 hour (AID 1224878). Further: nearly all actives have a fitted effect of over 45% in size. Further: potency means the concentration at half of the fitted maximal effect. In outline:
as §5

The nature of assay [9]: A CellTox Green Cytotoxicity Assay to monitor cytotoxicity in HepG2 cells - 40 hour (AID 1224879). Further: nearly all actives have a fitted effect of over 40% in size. Further: potency means the concentration at half of the fitted maximal effect. In outline:
as §5

Assay [10] is described as follows: A CellTox Green Cytotoxicity Assay to monitor cytotoxicity in HEK293 cells - 32 hour (AID 1224881). Further: nearly all actives have a fitted effect of over 40% in size. In short, it runs like this: as §2
Assay [11] is described as follows: A CellTox Green Cytotoxicity Assay to monitor cytotoxicity in HepG2 cells - 0 hour (AID 1224882). Further: nearly all actives have a fitted effect of over 35% in size. In outline: as §5
Assay [12] can be described thus: A CellTox Green Cytotoxicity Assay to monitor cytotoxicity in HepG2 cells - 32 hour (AID 1224883). Further: nearly all actives have a fitted effect of over 50% in size. Further: potency means the concentration at half of the fitted maximal effect. In outline:
as §5

Assay [13] in a line: A CellTox Green Cytotoxicity Assay to monitor cytotoxicity in HEK293 cells - 8 hour (AID 1224884). Further: nearly all actives have a fitted effect of over 35% in size. In outline: as §2
Assay [14] can be described thus: qHTS RealTime-Glo MT Cell Viability Assay in HepG2 cells - 16 hour (AID 1224885). Further: nearly all actives have a fitted effect of over 50% in size. In outline:
as §6

The nature of assay [15]: qHTS RealTime-Glo MT Cell Viability Assay in HEK293 cells - 24 hour (AID 1224886). Further: nearly all actives have a fitted effect of over 50% in size. Further: potency means the concentration at half of the fitted maximal effect. In short, it runs like this:
as §3

The nature of assay [16]: qHTS RealTime-Glo MT Cell Viability Assay in HEK293 cells - 8 hour (AID 1224887). Further: nearly all actives have a fitted effect of over 50% in size. Further: potency means the concentration at half of the fitted maximal effect. In outline: as §4
A short description of assay [17]: A CellTox Green Cytotoxicity Assay to monitor cytotoxicity in HEK293 cells - 16 hour (AID 1224888). Further: nearly all actives have a fitted effect of over 35% in size. In outline:
as §2

Assay [18] is described as follows: qHTS RealTime-Glo MT Cell Viability Assay in HepG2 cells - 0 hour (AID 1224889). Further: nearly all actives have a fitted effect of over 50% in size. In short, it runs like this:
as §6

Assay [19] in a line: A CellTox Green Cytotoxicity Assay to monitor cytotoxicity in HEK293 cells - 24 hour (AID 1224875). Further: series mostly up to about 77 µM; nearly all actives have a fitted effect of over 45% in size. In short, it runs like this: as §2
Assay [20] can be described thus: qHTS RealTime-Glo MT Cell Viability Assay in HEK293 cells - 0 hour (AID 1224880). In outline: as §4

A number with no mark means an inactive call. Results filed as inconclusive are left out. Active and inactive are the calls of the source. The call rests on the fitted dose curve; in most records, active means well fitted curve in the direction sought with a large enough effect in the repeat runs; inconclusive means weak or mixed curves; inactive means no such curve, though single readings can be large; an effect the other way counts as inactive or inconclusive.
On the % scale 0 is the no-effect control and ±100 the full control effect.

For the compound `C#CC(O)CCCCC` (stereo not drawn), the Potency entry in assay [1], in [2], in assay [3], in assay [6], in assay [7] and in [8] was “inactive” throughout. In addition, the Potency result in assay [9], in [10], in assay [11], in assay [12], in [13] and in [15] was “inactive” in each case. The Potency result in [16], in assay [17] and in [18] was “inactive” throughout. Further, the result in assay [4] and in assay [14] was inactive. Also, the max response in [5] is 8.88%.
As to `CC1CCN(CCCC(=O)c2ccc(F)cc2)CC1`, the Potency entry in [1], in assay [2], in [3], in [19], in assay [6] and in assay [7] was “inactive” in each case. Further, the Potency entry in assay [8], in assay [9], in [10], in assay [11], in [12] and in assay [13] was “inactive” throughout. Also, the Potency result in assay [15], in assay [16], in [17] and in [18] was “inactive” each time. Also, the outcome in [4], in assay [20] and in assay [14] was inactive.
As for `CC(C)N1C(=O)c2ccccc2C1=O`, the Potency result in assay [1], in assay [2], in [3], in [6], in assay [7] and in assay [8] was “inactive” each time. Also, the Potency entry in [9], in [10], in assay [11], in assay [12], in [13] and in assay [15] was “inactive” in each case. Further, the Potency entry in assay [16], in [17] and in assay [18] was “inactive” in each case. The outcome in [4], in assay [20] and in [14] was inactive. Besides, the max response in assay [5] was 4.79%.
Consider `COc1cc(C(=O)N2CCOCC2)cc(OC)c1OC`, for which the Potency result in assay [1], in assay [2], in assay [3], in assay [6], in assay [7] and in assay [8] was “inactive” each time. For the same compound, the Potency result in assay [9], in assay [10], in assay [11], in assay [12], in [13] and in assay [15] was “inactive” in each case. Moreover, the Potency result in assay [16] and in assay [18] was “inactive” in each case. Also, the outcome in [4] and in assay [14] was inactive. The max response in assay [5] is 11.2%.
In the case of `C=C(C)[C@@H]1CCC2=CC(=O)C[C@@H](C)[C@]2(C)C1`, the Potency entry in assay [1], in [2], in [3], in assay [19], in [7] and in assay [10] was “inactive” each time. Moreover, the Potency entry in assay [11], in assay [13], in assay [15], in [16], in assay [17] and in assay [18] was “inactive” each time. Also, the compound was called inactive in [4] and in assay [14]. Also, the max response in assay [5] is 3.58%.
On to `O=Cc1ccccc1[N+](=O)[O-]`, for which the Potency entry in assay [1], in [2], in assay [3], in assay [6], in assay [7] and in [8] was “inactive” throughout. Besides, the Potency result in assay [9], in assay [10], in assay [11], in assay [12], in assay [13] and in assay [15] was “inactive” throughout. Besides, the Potency result in assay [16], in assay [17] and in assay [18] was “inactive” in each case. The call in assay [4], in assay [20] and in [14] was inactive. Also, the max response in [5] was -5.52%.
Take `Nc1cc(N)cc(C(=O)O)c1`: the Potency result in assay [1], in [2], in [3], in assay [6], in assay [8] and in assay [9] was “inactive” throughout. Moreover, the Potency result in assay [10], in [11], in assay [12], in assay [13], in assay [15] and in assay [16] was “inactive” each time. The Potency entry in assay [17] and in [18] was “inactive” throughout. Also, the outcome in assay [4] and in assay [14] was inactive. Moreover, in [5], the max response is 8.18%.
`CN(C)C(=O)C(CCN1CCC(O)(c2ccc(Cl)cc2)CC1)(c1ccccc1)c1ccccc1`: the Potency in assay [1] is 23.9 µM (active); in assay [2], 26.8 µM (active); in assay [3] it was 8.49 µM (active); in assay [5], 10.7 µM (active); in assay [6], 10.7 µM (active); in assay [8], 15.1 µM (active). For the same compound, the Potency is 23.9 µM (active) in assay [9], 19 µM (active) in [12], 9.52 µM (active) in assay [15] and 12 µM (active) in [16]. For the same compound, the compound was classed as inactive in assay [4] and in assay [20]. The Potency result in assay [13], in assay [17] and in assay [18] was “inactive” in each case.
As for `NS(=O)(=O)c1cc2c(cc1Cl)NC(CSCc1ccccc1)=NS2(=O)=O`, the Potency entry in assay [1], in [2], in assay [3], in assay [19], in assay [6] and in assay [7] was “inactive” in each case. Besides, the Potency result in assay [8], in [9], in assay [10], in assay [11], in assay [12] and in [13] was “inactive” in each case. Besides, the Potency result in [15], in assay [16] and in [17] was “inactive” each time. For the same compound, the compound was classed as inactive in assay [4], in assay [20] and in assay [14].
`OCC(O)[C@@H](O)[C@H](O)[C@H](O)CO[C@H]1O[C@H](CO)[C@@H](O)[C@H](O)[C@H]1O` (stereo partly drawn): the Potency entry in assay [1], in assay [2], in assay [3], in assay [6], in assay [7] and in assay [8] was “inactive” each time. Moreover, the Potency result in assay [9], in assay [10], in assay [11], in assay [12], in assay [13] and in [15] was “inactive” in each case. Further, the Potency entry in assay [16] and in assay [17] was “inactive” in each case. The compound was called inactive in assay [4] and in assay [20]. Also, in assay [5], the max response was -0.563%.
Consider `CC1=CC(C)C(C=O)C(C)C1` (stereo not drawn), for which the Potency entry in [1], in assay [2], in assay [3], in [6], in assay [7] and in assay [8] was “inactive” throughout. Besides, the Potency result in assay [9], in assay [10], in assay [11], in assay [12], in assay [13] and in [15] was “inactive” throughout. Further, the Potency result in assay [16], in [17] and in [18] was “inactive” throughout. For the same compound, the result in assay [4], in assay [20] and in [14] was inactive. In assay [5], the max response is 4.71%.

The record behind these values is PubChem BioAssay (Tox21).
